Results from PubChem BioAssay (NCI).
Compounds without any hit were thinned out: in the full panel of roughly 83,000, 20% have a hit.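 Growth was measured after 48 h exposure to one concentration of compound in 96-well plates. Values under 10 count as active.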 A number with no mark means an inactive call. Active and inactive are the calls of the source.

tested on: HL-60(TB) leukemia; experiment: NCI-60 one-dose screen, 48 h (100 = growth as untreated, 0 = no growth, -100 = all killed); settings: 10 µM unless noted

Compound | growth
Nc1ncc(-c2ccc3ncnc(N4CCc5cc(F)c(F)cc54)c3c2)cn1 | 37.1%
C#CCN(C)CCCOc1ccc(NCc2ccc(C(=O)NO)cc2)cc1Cl | 12%
N=c1c2cc(-c3ccccc3)oc2ncn1/N=C/c1ccc(Cl)cc1 | 116%
CC(C)(C)c1ccc(C(=O)Nc2nc3ccc(O)cc3s2)cc1 | 24.8%
O=C1CCC(N2C(=O)c3ccc(NS(=O)(=O)c4ccccc4OC(F)(F)F)cc3C2=O)C(=O)N1 (centres undefined) | -20.1% (active)
Nc1nc(Nc2ccccc2SSc2ccccc2Nc2nc(N)nc(-c3ccccc3)n2)nc(-c2ccccc2)n1 | 62.1%
CN1CCN(c2ccc(/C=N/n3cnc4oc(-c5ccccc5)cc4c3=N)cc2)CC1 | 121%
O=C(c1ccc(O)cc1)C1[C@H](c2ccc(Cl)cc2)[C@@H](c2ccccc2)NC12C(=O)Nc1ccc(Cl)cc12 (some centres undefined) | 38.5%
Nc1nc(N)c2c(n1)NC(c1ccc(C(F)(F)F)cc1)CC(c1ccc(Nc3nc(NCCO)nc(Nc4ccc(Cl)cc4)n3)cc1)=N2 (centres undefined) | -28.3% (active)
N#C/C(=C\c1ccc(Cl)cc1Cl)C(N)=O | 90.9%
NS(=O)(=O)c1ccc(Nc2nc(N/N=C/c3c[nH]c4ccccc34)nc(Nc3ccccc3)n2)cc1 | 34.4%
NC(N)=Nc1ccc(Oc2cccc(Oc3ccc(Cl)c(C(F)(F)F)c3)c2)cn1 | -69% (active)
Cn1ccnc1C(=O)/C=C/c1ccc(NC(=O)Nc2ccccc2)cc1 | -16.5% (active)
CCNC(=O)N1CCc2cc(OC)c(OCCc3ccc(OC)c(N)c3)cc2C1c1ccc(C)cc1C (centres undefined) | 16.5%
CN(c1ccc(Br)cc1)S(=O)(=O)c1ccc(-c2cnc(C3CC3)o2)cc1 | -25.1% (active)
COc1cc(C(=O)c2cc(C(C)=O)c3ccc(C)cn23)cc(OC)c1OC | 8.8% (active)
COc1cc(/C=C2\C(=O)Nc3ccccc32)ccc1OCc1ccc(F)cc1 | 115%
COc1ccc(C2C(C#N)=C(N)Oc3c2sc2ccc(C)cc32)cc1 (centres undefined) | 12.5%
O=C(NCCCNc1cc(-c2cn(-c3ccccc3)nc2-c2cccc(O)c2)ccn1)Nc1cccc(C(F)(F)F)c1 | 24.7%
O=C(/C=C/c1cn(-c2ccccc2)nc1-c1ccc(Cl)cc1)c1cc2ccccc2oc1=O | 85.6%

Compound | growth
CCCSc1nc(Nc2ccc(/C(C)=N\NC(N)=S)cc2)c(C#N)c(-c2ccc(OC)cc2)n1 | 74%
Cc1ccc(-c2cc3nc(C(Cl)Cl)nc(-c4cccs4)n3n2)cc1 | 23.9%
COC(=O)c1ccc(NC2=C(Cl)C(=O)c3nc(C)ccc3C2=O)cc1 | 21.2%
CCOc1c(C#N)c(Nc2ccc(S(N)(=O)=O)cc2)c(C#N)c2nnc(C)n12 | 114%
O=S(=O)(Nc1cccc2ccccc12)c1ccc(-c2cnc(C3CC3)o2)cc1 | -16.2% (active)
NC(N)=Nc1ccc(Oc2cccc(Nc3ccc(Br)c(C(F)(F)F)c3)c2)cn1 | -62.9% (active)
COc1ccc(S(=O)(=O)n2cc(C=O)c3ccccc32)c(OC)c1 | 4.32% (active)
O=C(Nc1ccc(Cl)c(C(F)(F)F)c1)Nc1ccc2c(ccn2C(=O)c2cccc(F)c2)c1 | 24.7%
COc1ccc([C@H]2C(=O)N(c3cc(OC)c(OC)c(OC)c3)[C@@H]2c2ccc(OC)c(O)c2)cc1 | -21.2% (active)
c1ccc2c(NCCCN3CCOCC3)c3oc4ccccc4c3nc2c1 | -21.5% (active)
O=C(CSc1nc2sc3c(c2c(=O)n1-c1ccc(Cl)cc1)CCCC3)NNC(=O)Nc1ccc(Cl)c(C(F)(F)F)c1 | 6.38% (active)
COc1cc2cc(Oc3ccc(NC(=O)c4cc(C(F)(F)F)cc(C(F)(F)F)c4)cc3)c(C)nc2cc1OCCN1CCOCC1 | 89.4%
Cc1ccc(C(=O)CSc2nnc(-c3ccc(-c4ccc(Cl)cc4)nc3C)o2)cc1 | 103%
C#Cc1ccc(NC(=O)c2ccc(/C=C/C(=O)c3nccn3C)cc2)c(F)c1 | 7.29% (active)
COc1ccc(OC)c(NC(=O)CCCCCCNC(=O)C(O)(O)C(F)(F)F)c1 | 10.6%
Nc1n[nH]c2cccc(C#Cc3cccc(NC(=O)c4cccc(OC(F)(F)F)c4)c3)c12 | 17.7%
CCOC(=O)c1cccc(NC2=C(Cl)C(=O)c3nc(C)ccc3C2=O)c1 | 42%
CCCCCCCCCC[C@@H](C)[C@@H]1CC(=O)N[C@H]([C@@H](C)O)C(=O)N[C@@H](C)C(=O)N[C@H](C)C(=O)N[C@@H](CCC(N)=O)C(=O)N[C@H](Cc2ccc(O)cc2)C(=O)N[C@@H](C(C)CC)C(=O)O1 (some centres undefined) | 65%
C#CCOc1ccc(C(Nc2cc(Cl)ccc2Cl)c2nnnn2C2CCCCC2)cc1 (centres undefined) | 88.4%
